Reference: PubChem BioAssay (Tox21)
Results filed as inconclusive are left out. Activity calls are given as the source filed them. Calls come from the whole dose curve; as a rule, active = well fitted inhibition curve with a large enough effect in the repeat runs; inconclusive = weak or mixed curves, or effect the other way; inactive = no such curve, though single readings can be large or run the other way.
% is set by controls: 0 for no effect and ±100 for the full control effect.

These compounds were tested against Nuclear receptor subfamily 1 group I member 3 (Homo sapiens) (UniProt Q14994) (assay: qHTS assay to identify small molecule antagonists of the constitutive androstane receptor (CAR) signaling pathway (AID 1224838;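 note: HepG2 cells stably expressing hCAR with CYP2B6 luciferase reporter stimulated by CITCO; nearly all actives have a fitted effect of over 40% in size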)). Conditions: HepG2-CYP2B6-hCAR luciferase, CITCO-stimulated, 24 h; series mostly up to 92.4 µM; activity, negative = inhibition: at the top concentration.
Sequence of Nuclear receptor subfamily 1 group I member 3 (Homo sapiens) (Q14994 whole entry, looked up): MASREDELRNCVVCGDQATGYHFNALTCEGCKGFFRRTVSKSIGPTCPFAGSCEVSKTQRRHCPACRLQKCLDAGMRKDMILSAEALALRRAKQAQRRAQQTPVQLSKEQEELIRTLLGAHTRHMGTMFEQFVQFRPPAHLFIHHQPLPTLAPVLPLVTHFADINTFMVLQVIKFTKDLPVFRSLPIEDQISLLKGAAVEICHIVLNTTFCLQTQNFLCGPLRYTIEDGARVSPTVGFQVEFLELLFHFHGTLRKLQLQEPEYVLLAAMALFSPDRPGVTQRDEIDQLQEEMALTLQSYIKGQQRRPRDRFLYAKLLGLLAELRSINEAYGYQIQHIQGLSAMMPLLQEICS
In short: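 Quantitative HTS in double-stable HepG2-CYP2B6-hCAR cells. After 4 h plating, cells get compound (15 concentrations) and CITCO at 50 nM final, incubate 24 h at 37 C, then ONE-Glo luminescence is read.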
In the case of `Nc1nc(Cl)cc(Cl)n1`, the “activity, negative = inhibition” value is reported as 87.4% (inactive).
For `Cc1ccc(NC(N)=O)cc1`, the “activity, negative = inhibition” value was -4.04% (inactive).
For `CCCC(=O)C(CC)Sc1ccoc1C` (stereo unspecified), the “activity, negative = inhibition” value was -0.6% (inactive).
With `Cc1ccc(O)c(C(=O)c2ccccc2)c1` the “activity, negative = inhibition” value was 39.7% (inactive).
`CCOC(=O)c1ccc(N(C)C)cc1` was tested, and the “activity, negative = inhibition” value was 199% (inactive).
In the case of `COC(=O)c1c(C)cc(O)c(C)c1O`, the “activity, negative = inhibition” value is reported as 89% (inactive).
`COc1cc(NS(=O)(=O)c2ccc(N)cc2)ncn1` was tested, and the “activity, negative = inhibition” value was -2.84% [at 42.5 µM] (inactive).
In the case of `Clc1ccc2c(c1)Nc1ccccc1S2`, the “activity, negative = inhibition” value is reported as 128% [at 42.5 µM] (inactive).
For `CC(C)(O)c1ccc(C(C)(C)O)cc1`, the “activity, negative = inhibition” value was 5.73% (inactive).
`COc1cc(C(=O)NC2CCCNC2)cc(OC)c1OC` (stereo unspecified) was tested, and the “activity, negative = inhibition” value was 21.7% [at 42.5 µM] (inactive).
With `Cc1nc2ccc(Cl)cc2[nH]1` the “activity, negative = inhibition” value was 158% (inactive).
With `COC(=O)C(c1ccccc1Cl)N1CCc2sccc2C1` (stereo unspecified) the “activity, negative = inhibition” value was 32.8% [at 42.5 µM] (inactive).
For `CC1(C)S[C@@H]2[C@H](NC(=O)Cc3ccccc3)C(=O)N2[C@H]1C(=O)O` (tested in a mixture with another compound), the “activity, negative = inhibition” value was -13.4% [at 42.5 µM] (inactive).
With `CCCCC(CC)CCC(CC(C)C)OS(=O)(=O)O` (stereo unspecified) the “activity, negative = inhibition” value was -6.86% (inactive).
`Nc1cc(S(=O)(=O)O)ccc1O` was tested, and the “activity, negative = inhibition” value was -3.2% (inactive).
For `O=C(O)COc1ccc2ccccc2c1`, the “activity, negative = inhibition” value was 38.2% (inactive).
In the case of `O=S(=O)(O)CC(O)CCl` (stereo unspecified), the “activity, negative = inhibition” value is reported as 6.43% (inactive).
For `O=C(c1ccccc1)c1cccc(O)c1`, the “activity, negative = inhibition” value was 135% (inactive).
With `O=C1Nc2ccccc2C1=O` the “activity, negative = inhibition” value was 77.4% (inactive).
For `Cc1cc(N)no1`, the “activity, negative = inhibition” value was 20.3% (inactive).
With `NNC(=O)OCc1ccccc1` the “activity, negative = inhibition” value was 64.8% (inactive).
In the case of `CCCCCCC(O)CO` (stereo unspecified), the “activity, negative = inhibition” value is reported as -4.93% (inactive).
For `C=CCOC(=O)CCCCCCCC`, the “activity, negative = inhibition” value was 19% (inactive).
In the case of `Cc1cc(C)c(C)c(C)c1`, the “activity, negative = inhibition” value is reported as -6.23% (inactive).
With `Cc1cc2c(cc1CC(=O)c1sccc1S(=O)(=O)Nc1onc(C)c1Cl)OCO2` the “activity, negative = inhibition” value was 9.99% [at 42.5 µM] (inactive).
In the case of `C=C(C)C(=O)OCCOC1CC2CC1C1C=CCC21` (stereo unspecified), the “activity, negative = inhibition” value is reported as 3.88% (inactive).
